Rows were chosen to be rich in hits. Some 3.6% of all compounds tested hit in one or more screens of this group.
mHTT CaM bind – inhibitors of human mutant huntingtin-calmodulin interaction. 190,000 tested, 3.6% active. P42858. AlphaScreen His-mHTT/GST-CaM binding, luminescence. inhibition, % at 15 µM
Pf apPOL block – Pf-apPOL DNA polymerase inhibition | Recombinant Pf-apPOL, molecular beacon fluorescence, 1.5 h | inhibition, % at 10 µM | 210,000 tested, 0.25% active | AID 1794808
Numbers stand for hits; – = inactive; · = no result given; ! = not active in a repeat. No stated cut-off is given here; in the data, active means inhibition above about 50%; inactive means the rest.

SMILES	mHTT CaM bind	Pf apPOL block
COc1ccc(N=c2oc3c(C)ncc(CO)c3cc2C(=O)Nc2ccccc2F)c(OC)c1	–	–
Cc1cc(O)c2c(c1)OC(=Cc1cccc(Br)c1)C2=O	56	–
Cc1cc(C)c(C)c(S(=O)(=O)N2CC(C)OC(C)C2)c1C (configuration not stated)	–	–
Cc1ccc(N(C)C(=O)C2CCCN(c3ncnc4c3nc3n4CCCCC3)C2)cc1C (configuration not stated)	–	–
O=[N+]([O-])c1ccc(NCCNS(=O)(=O)Cc2ccccc2)c(Cl)c1	–	–
COc1ccc(-c2ccc(CN3C(C(C)C)C(=O)N(Cc4cn(CCC5OCCCO5)nn4)CCS3(=O)=O)cc2)cn1 (configuration not stated)	50.1	–
Cc1cc(C)cc(NC(=O)Cc2nc(-c3ccccn3)n[nH]2)c1	78	–
Cc1ccc2nc(Cl)c(C3CC(c4ccc(Br)cc4)=NN3S(C)(=O)=O)cc2c1 (configuration not stated)	–	–
CCCNC(=O)c1ccc2c(c1)nc(C)n2-c1cccc(Cl)c1	–	–
COc1ccc(N2CC(c3nnc(NC(=O)Cc4ccccc4C)o3)CC2=O)cc1 (configuration not stated)	–	–
COc1cccc2sc(Nc3nnc(-c4cccs4)o3)nc12	75.6	–
O=C(Cn1[nH]c2c(cnc3ccc(Cl)cc32)c1=O)Nc1cccc(F)c1	90	–
CCN(Cc1ccccc1)C(=O)c1c(C)cc(=O)oc1C	–	–
O=C(CN(c1cccc(C(F)(F)F)c1)S(=O)(=O)c1ccccc1)Nc1cccc(Cl)c1	86.0	–
COc1ccc(C2C(C(=O)Nc3cccc(C)n3)=C(C)NC3=C2C(=O)CC(C)(C)C3)c(OC)c1 (configuration not stated)	–	–
Cc1ccccc1C(=O)Nc1cccc(NC(=O)c2sc3ccccc3c2Cl)c1	–	–
COc1ccc(S(=O)(=O)CC(=O)Nc2nnc(-c3cc(C)oc3C)o2)cc1	57	–
COc1ccc(-c2ccc(OC)c([C@H]3[C@@H]4C=CCC[C@@]4(C)C(=O)N3Cc3ccccc3)c2)cc1	–	–
O=C(Nc1cc(-c2ccccn2)no1)c1ccccn1	100	–
CC12CCC(C(=O)NCCc3ccccc3)(c3nc4ccccc4nc31)C2(C)C (configuration not stated)	–	–
CC(C(=O)Nc1nc2ccccc2s1)N1C(=O)c2ccccc2C1=O (configuration not stated)	–	–
CCCCC[C@@H](C)N1C[C@@H](COCc2ccccc2)Oc2cc(N3CCC[C@H]3C(N)=O)ccc2S1(=O)=O	–	–
CC(C)c1ccc(CN2CC(C(=O)Nc3nc4ccccc4s3)CC2=O)cc1 (configuration not stated)	100	–
Cc1nc2c(ccc3nc(NC(=O)c4ccc5c(c4)OCCO5)sc32)s1	69	–
CSc1ccc(CCNc2ncnc3c2nc2n3CCCC2)cc1	–	–
SMILES	mHTT CaM bind	Pf apPOL block
C=CCNC(SCc1ccncc1)=C(C#N)C#N	–	·
COc1c(-c2cc(C(F)(F)C(F)F)[nH]n2)c(O)c(OC)c2occc12	–	–
Cc1sc(NC(=O)c2ccccc2)c(C(Nc2ccccn2)c2cccs2)c1C (configuration not stated)	–	–
CCN1CCN(c2ncc(C(=O)Nc3ccc(C)cc3Br)c3ccccc23)CC1	–	–
O=C(c1cc2c(s1)CCC(C(=O)N1CCN(C3CCCC3)CC1)C2)N1CCCC1 (configuration not stated)	–	–
O=C1CCC[C@@H]2C[C@@]3(C[C@@H]4CCN1[C@H]24)Nc1cc([N+](=O)[O-])ccc1NC3=NC1CCCCC1	51	–
Cc1cc2c(cc1C)NC(CC(=O)Nc1ccccc1C)C(=O)N2 (configuration not stated)	–	–
O=[N+]([O-])c1ccc(S(=O)(=O)Nc2ccc(Cl)cc2F)cc1	–	–
O=C(NC1CCCCC1)C(=O)NC1CC1	–	–
COC(CNC(=O)c1cnn2c(C)c(Cc3cc(C)ccc3C)c(C)nc12)OC	61.0	–
CCN(CC)S(=O)(=O)c1ccc(OC)c([N+](=O)[O-])c1	–	–
COC(CNC(=O)c1cnn2c(C)c(Cc3cccc(Cl)c3)c(C)nc12)OC	61	–
CSc1cc(-c2cccs2)[nH]c(=O)c1C#N	·	–
COc1ccc(OC)c(CN2CCc3nc(Nc4ccc(F)cc4)ncc3C2)c1	61.2	–
COCCNc1ccnc2c(C)cc(Cl)cc12	–	–
O=C(NCc1ccccc1)O[C@@H]1C[C@H]2C[C@@H]1[C@H]1CCCCN1C2	–	–
CCN1CCN(S(=O)(=O)c2cc(Br)cc3c2N(C(=O)C2CC2)CC3)CC1	–	–
O=C(CN1C(=O)c2c(Cl)c(Cl)c(Cl)c(Cl)c2C1=O)Nc1ccccc1	–	–
Cc1ccc(/C=C2\SC(=O)N(Cc3ccc(F)cc3)C2=O)cc1	–	–
S=C(NCc1cccnc1)SCc1cc(Cl)sc1Cl	·	–
CCc1ccccc1NC(=O)c1cc2c(CO)cnc(C)c2oc1=N	–	–
COc1ccc(N(CC(=O)Nc2ccc(Br)c(C)c2)S(C)(=O)=O)c(OC)c1	54	–
O=C(Nc1cccc(F)c1)c1cc(S(=O)(=O)NCCc2ccccc2)ccc1F	–	–
CCCN1C(=O)Cc2cc(C(=O)N3CCN(c4ccc(C)cc4)CC3)ccc21	–	–
COc1ccc(C(=O)N2CCc3c(nc4cc(-c5ccccc5Cl)[nH]n4c3=O)C2)cn1	53	–
SMILES	mHTT CaM bind	Pf apPOL block
Cc1oc2ccc(OCc3ccccc3)cc2c1C(=O)O	–	–
CCN(CC)c1ccc(N=Nc2c(O)ccc3ccccc23)cc1	·	–
Cc1ccnc(NC(=O)c2cc(I)ccc2Cl)c1	–	–
CCOC(=O)c1nn(-c2ccc(F)cc2)c(=O)cc1NCC1CCCO1 (configuration not stated)	–	–
O=C(c1ccc2cc[nH]c2c1)N1CCc2nc3cc[nH]n3c(=O)c2C1	–	–
O=C1C2=C(Nc3ccccc3SC2c2ccccc2[N+](=O)[O-])c2ccccc21 (configuration not stated)	53.0	–
COc1ccc(OC)c(NC(=O)N2CCC3(CC2)Nc2ccccc2-n2cccc23)c1	54	–
COc1ccc(OC)c(NC(=O)c2c(NCc3ccncc3)sc3c2CCCC3)c1	70.0	–
COc1ccccc1-c1nc(C2CCN(C(=O)c3cccc(F)c3)CC2)no1	–	–
CC(=O)Cn1nnc([N+](=O)[O-])n1	–	·
Cc1cccc(NC(=O)N2CCCC2c2ccccc2C)c1 (configuration not stated)	–	–
COc1cc(C2CC(=O)Oc3c(C(C)C)ccc(C)c32)cc(OC)c1OC (configuration not stated)	–	–
CC(C)CC(=O)N1CCc2c(c(COCc3ccc(Cl)cc3)nn2C)C1	63	–
Cc1ccc(NC(=O)Cc2nc(-c3cccnc3)n[nH]2)cc1F	–	–
COc1ccc(OC)c(NS(=O)(=O)c2ccc(-c3ccccc3)cc2)c1	–	–
COc1cccc2c1OC(C)(C)N1N=C(c3ccco3)CC21 (configuration not stated)	55.0	–
O=C(NC(Nc1cccc([N+](=O)[O-])c1)C(Cl)(Cl)Cl)c1cccc([N+](=O)[O-])c1 (configuration not stated)	54	–
COc1cccc(C(Nc2cc(C)ccn2)c2ccc3cccnc3c2O)c1 (configuration not stated)	99	–
O=C(c1ccc(Cl)s1)N1CCN(c2ncnc3c2CCC3)CC1	–	–
COc1ccc(OC)c(C=C2Oc3c(ccc4c3CN(Cc3ccccn3)CO4)C2=O)c1	100	–

Screening results: PubChem BioAssay, University of Kansas High Throughput Screening Laboratory
